Active and inactive are the calls of the source. The calls were made as follows: active = hit-call score of the fitted dose curve at least 0.9, where 1 is the maximum; inactive = score below 0.9.
Assay: CCTE_Mundy_HCI_Cortical_NOG_BPCount: CCTE's Neurite Outgrowth Assay in rat cortical cells for Branch Point Count, Mundy Lab (AID 2284237);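 as to AC50: branch points counted about two days after chemical exposure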
Description: CCTE_Mundy_HCI_Cortical_NOG is a multiplexed, cell-based-readout assay that uses rat primary cortical cells with measurements taken at 50.33 hours after chemical dosing in a microplate: 96-well plate.CCTE_Mundy_HCI_Cortical_NOG_BPCount is one of four components of the CCTE_Mundy_HCI_Cortical_NOG assay. It measures neurite outgrowth related to the number of branch points using High Content Imaging of fluorescently labelled markers.[…] Using a type of morphology reporter, loss -of-signal activity can be used to understand developmental effects.
Exposure starts 2 hours post-plating by adding 10 ul of the working solution to 90 ul of media in the wells for a 1/10 dilution. Forty-eight hours after chemical treatment cells are fixed by direct addition of 100 ul of warm (37C) Dulbecco's phosphate buffered saline (DPBS) fixative solution containing 8% paraformaldehyde, 8% sucrose, and 0.1% of 3 mg/ml Hoechst 33342 into each well. Primary antibodies are prepared by dilution in Immunocytochemical Staining Buffer (ISB), 10X Dulbecco's PBS, 0.1% Saponin, 5% Bovine Serum Albumin, 0.5% NaN3 (Sodium Azide) and betaIII-tubulin (rabbit anti-betaIII-tubulin, 1:800) followed by Alexa Fluor-488 secondary (1:500) to label neuronal cell bodies and neurites. A Cellomics ArrayScan VTi HCS Reader is used for automated image acquisition and analysis of neurite outgrowth.
In the case of C[C@@H]1CC[C@@H](C(C)(C)O)[C@H](O)C1, the outcome is reported as “inactive”.
With CC(CNC(=S)[S-])NC(=S)[S-].[Zn+2] (stereo not given) the AC50 was 22.2 µM (active).
In the case of C[C@@H]1CCO[C@H]2Cn3cc(C(=O)NCc4ccc(F)cc4F)c(=O)c(O)c3C(=O)N12, the outcome is reported as “inactive”.
In the case of F, the outcome is reported as “inactive”.
In the case of CCCCCC=C(C)C(CC)CCO (stereo not given), the outcome is reported as “inactive”.
For CCc1ccccc1, the outcome was “inactive”.
In the case of CCN(CC)CCCC(C)Nc1nc(C)cc(Nc2ccc3nc(C)cc(N)c3c2)n1 (stereo not given), the outcome is reported as “inactive”.
In the case of O=C1CC2(CCCC2)CC(=O)N1CCCCN1CCN(c2ncccn2)CC1, the AC50 is reported as 9.79 µM (active).
For Cc1[nH]n(C)c(=O)c1C(=O)c1ccc(C(F)(F)F)cc1S(C)(=O)=O, the outcome was “inactive”.
For CC(=O)N[C@@H](CC(=O)O)C(=O)O, the outcome was “inactive”.
For CCCCCC(C)(CC)C(=O)NC (stereo not given), the outcome was “inactive”.
With CC(C)c1nn(C(=O)NC(C)(C)C)c(=O)n1N the outcome was “inactive”.
In the case of CC(C)O, the outcome is reported as “inactive”.
In the case of BrC1CC(Br)CC(Br)CC(Br)CC(Br)CC(Br)C1 (stereo not given), the AC50 is reported as 8.4 µM (active).
For [Li+], the outcome was “inactive”.

From PubChem BioAssay (EPA / NIEHS)
